From PubChem BioAssay (NCATS) come the findings set out here.

The source made the active and inactive calls. A call without a number means that no potency is given here. Calls come from the whole dose curve; as a rule, active = well fitted inhibition curve with a large enough effect; inconclusive = small, poorly fitted or top-dose-only effect; inactive = flat fitted curve, though single readings scatter.

For this test, the system named is Nanoluciferase (engineered Oplophorus gracilirostris luciferase). Nature of the test: Primary Nanoluciferase (NLuc) qHTS assay for identification of artifact compounds. (AID 1845222). As to conditions: NLuc-conditioned medium, Nano-Glo luminescence, 5 min; series mostly up to 54.1 µM. The source says: PI: Alexander Tropsha Ph.D.
UNC Eshelman School of Pharmacy
University of North Carolina, Chapel Hill, North Carolina
Hits from high-throughput screening (HTS) of chemical libraries are often false positives due to their interference with the assay detection technology. In response to this problem, we generated the largest publicly available library of chemical liabilities and developed a free webtool to predict HTS artifacts, both of which are described herein. More specifically, we generated, curated, and integrated HTS datasets for thiol reactivity, redox activity, and luciferase (firefly and nano) activity. Using these curated datasets, we developed and validated several Quantitative Structure-Interference Relationship (QSIR) models to predict nuisance behavior. […] These models were employed for virtual profiling of the National Center for Advancing Translational Science's (NCATS) in-house library, and 256 compounds for each assay were selected for the experimental validation of nuisance behavior. The BA for these external predictions ranged from 58 to 78% for compounds within the applicability domains of the models. […] The models developed in this study, along with aggregation models previously developed by our group (SCAM Detective) were implemented in "Liability Predictor," an online tool which may be used as part of chemical library design or for triaging HTS hits. Both the models and the curated datasets are publicly available at https://liability.mml.unc.edu/.
SEQUENCE No. (e.g., 1, 2, 3, etc.); […] (e.g., Cells, Incubation, Reagent, etc.); VALUE; DESCRIPTION.
1; Reagent; 2 uL; Nanoluciferase media.
2; Compounds and control; 16 nL; Kalypsis pin tool (Wako USA) equipped with a 1536-well pin head.
4; Reagent; 2 uL; Luciferase enzyme.
6; Detection; Luminescence, ViewLux microplate reader.
NOTES (numbers refer to Sequence numbers above)
1. Medium was collected from the culture flasks of NLuc-expressing S16 cells (80% confluent) prior to cell plating, filtered through a 0.22um filter, and frozen at -20C prior to use. Media was diluted (1:55) and 2 uL was dispensed into all wells of a 1536-well assay plate (solid-bottom white plate; Greiner Bio One, Monroe, NC).
2. A Wako Pin-tool (Wako Automation, Richmond, VA) was used to transfer 16 nL of compounds (consisting of 7-plates in qHTS format, final concentration range 18.3 nM to 114 uM) or control Cilnidipine (final concentration range 623 nM to 80 uM).
3. 15 min. incubation at room temperature protected from light.
4. 2 uL of NLuc substrate (1:100 in Nano-Glo luciferase buffer; Nano-Glo luminescence assay, Promega, Madison, WI) was dispensed for a final assay volume of 4 uL.
5. Plates were centrifuged (121xg, 15 seconds) and incubated for 5 minutes.
6. Samples were read for luminescence on a ViewLux CCD imager (PerkinElmer). Data were normalized to no-enzyme (0% activity) and no-inhibitor (DMSO; 100%) controls and the resulting percent inhibition data were fitted to a 4-parameter Hill equation using NCATS in-house software.
As to `C=C1CC[C@@H]2[C@](C)(CO)[C@H](O)CC[C@@]2(C)[C@@H]1C/C=C1/C(=O)OCC1O` (stereo not given in full), the Potency entry was “inactive”.
For the compound `CC(=O)OC[C@]12[C@H](OC(C)=O)C(=O)[C@@H]3[C@@H](O)[C@@]14O[C@@]3(C)COC(=O)c1cccnc1[C@@H](C)[C@H](C)C(=O)O[C@@H]([C@H](O)[C@@H]2OC(C)=O)[C@]4(C)O`, the Potency result was “inactive”.
Regarding `COc1ccnc(CS(=O)c2nc3cc(OC(F)F)ccc3[nH]2)c1OC` (stereo not given), the Potency result was “inactive”.
The value for `Cc1ccc(-c2cn3c4c(sc3n2)CCCC4)cc1` was “inactive”; that for `C=C1C(=O)O[C@@H]2C[C@@]3(C)CCCC(=C)[C@]3(O)C[C@H]12` was “inactive”; that for `CC[C@@H](C)Nc1cc(C(=O)NC2CC3CCC(C2)N3c2ccc(C(=O)C3CC3)cn2)c(C)cc1C(N)=O` (stereo not given in full) was “inactive”.
The value for `C=C1C(=O)O[C@@H]2[C@H]1CC(=O)[C@H](C)[C@@](O)(C(=O)/C=C/C)[C@H]2OC(=O)C(C)CC` (stereo not given in full) was “inactive”.
For `C=C(C)C(=O)O[C@H]1[C@H]2C(=C)C(=O)O[C@@H]2C[C@@H](C)[C@@H]2O[C@@H]2C(=O)[C@](C)(O)[C@@H]1OC(=O)C(=C)C`, the Potency entry was “inactive”.
The value for `CCS(=O)c1nc(-c2cccc(OCc3ccccc3)c2)cc(C(F)(F)F)n1` (stereo not given) was “inactive”.
Turning to `CC[C@@H](C)[C@@H]1OC2(C=C[C@H]1C)C[C@@H]1C[C@H](C/C=C(\C)[C@H](O[C@H]3C[C@H](OC)[C@H](O[C@H]4C[C@H](OC)[C@H](NC(C)=O)[C@H](C)O4)[C@H](C)O3)[C@H](C)/C=C/C=C3\CO[C@H]4[C@H](O)C(C)=C[C@@H](C(=O)O1)[C@@]34O)O2` (stereo not given in full), the Potency entry is “inactive”.
The value for `Cc1nc2ccc(CN(C)c3ccc(C(=O)NC(CCC(=O)O)C(=O)O)s3)cc2c(=O)[nH]1` (stereo not given) was “inactive”; that for `CC(=O)OC1C(OC(=O)c2ccccc2)C2C(C)(C)CCC(OC(C)=O)C2(C)C23CCC(C)(C2)C(=O)CC13` (stereo not given) was “inactive”.
As to `CCCCCCOC(=O)/N=C(\N)c1ccc(NCc2nc3cc(C(=O)N(CCC(=O)OCC)c4ccccn4)ccc3n2C)cc1`, the Potency entry is “inactive”.
The result for `Cc1cc(OCCCS(C)(=O)=O)cc(C)c1-c1cccc(COc2ccc3c(c2)OCC3CC(=O)O)c1` (stereo not given) reads “inactive”.
In the case of `CCCc1cc(C)[nH]c(=O)c1CNC(=O)c1cc(-c2ccnc(N3CCN(C)CC3)c2)cc2c1cnn2C(C)C`, the Potency result is “inactive”.
As for `CC1OC(=O)C[C@@H]2C(C(=O)O)=CO[C@@H](O[C@H]3O[C@H](CO)[C@@H](O)[C@H](O)[C@H]3O)[C@H]12` (stereo not given in full), the Potency result is “inactive”.
`Clc1ccc(Nc2nc3ccccc3c3nc(C4CCCCC4)[nH]c23)cc1Cl`: the Potency result was “inactive”.
The value for `C=C1/C(=C/C=C2\CCC[C@]3(C)[C@@H]([C@H](C)/C=C/[C@H](O)C4CC4)CC[C@@H]23)C[C@@H](O)C[C@@H]1O` was “inactive”; that for `C=C(C(=O)OC)[C@@H]1CC=C2C=CC(=O)[C@H](C)[C@@]2(C)C1` was “inactive”.
The result for `Cc1nc2c(C(F)(F)F)cccc2nc1-c1ccc(-c2cccc(S(C)(=O)=O)c2)cc1` reads “inactive”; that for `Oc1ccc(-c2cnc3ccc(NCc4ccco4)nn23)cc1`, “inactive”; that for `CNc1ccc([N+](=O)[O-])c(Nc2ccc3[nH]ncc3c2)n1`, “inactive”.
For the compound `Cc1ccc(-c2ncccn2)c(C(=O)N2C[C@H](COc3ccc(F)cn3)CC[C@H]2C)c1`, the Potency result is “inactive”.
Take `CC(=O)O[C@@H]1CC2C(C)(C)C(=O)C=C[C@]2(C)C2CC[C@@]3(C)[C@H](c4ccoc4)OC(=O)[C@H]4O[C@]43[C@@]21C` (stereo not given in full): the Potency entry was “inactive”.
The value for `Cc1nnc(C[C@@H]2C=C(c3ccc(Cl)cc3)c3ccccc3-n3c(C)nnc32)o1` was “inactive”; that for `CC(=O)OC1C(=O)C2C3OCC4=C3[C@@](C)(CC[C@@H]4O)CC[C@]2(C)[C@H]1C(C)C` (stereo not given in full) was “inactive”.
On to `COc1cc(CCc2ccc(OCC=C(C)C)cc2)cc(OC)c1OC`, for which the Potency result is “inactive”.
On to `O=C(NCC(=O)N1CCCC1)Nc1ccc2cnccc2c1`, for which the Potency result was “inactive”.
The value for `COc1cc(N2CCC(N3CCN(C)CC3)CC2)ccc1Nc1ncc(Cl)c(Nc2ccccc2P(C)(C)=O)n1` was “inactive”; that for `COc1ccc(N2CCN(C(=O)c3cc4c(s3)-c3ccccc3S(=O)(=O)C4)CC2)cc1` was “inactive”; that for `COc1ccc(NC(=O)c2ccc(C(=N)N(C)C)cc2)c(C(=O)Nc2ccc(Cl)cn2)c1` was “inactive”.
The result for `Cc1cn2c(n1)Cc1ccc(Cl)cc1C(c1ccc(N)cc1)=N2` reads “inactive”; that for `CS(=O)(=O)Nc1ccc2oc3c(OC(F)F)ccc(C(=O)Nc4c(Cl)cncc4Cl)c3c2c1`, “inactive”.
The result for `C=C1C(=O)OC2C=C(C)CC/C=C(\CO)CC(O)C12` (stereo not given) reads “inactive”; that for `N#Cc1cnc2c(Cl)cc(NCc3cn(CCN4CCCCCC4)nn3)cc2c1Nc1ccc(F)c(Cl)c1`, “inactive”; that for `C1=Cc2ccccc2C(=C2CCN(CCCCc3nn[nH]n3)CC2)c2ccccc21`, “inactive”.
`C=CC(C)(C)c1[nH]c2ccccc2c1C[C@@H]1NC(=O)[C@H](C)NC1=O`: the Potency result is “inactive”.
The value for `CC(C)CCNC(=O)[C@H](CC(C)C)NC(=O)[C@H]1O[C@@H]1C(=O)O` was “inactive”; that for `Cn1c(=O)c(F)c(Nc2ccc(I)cc2F)c2c(=O)n(CC(O)CO)cnc21` (stereo not given) was “inactive”.
For `CC(C)c1ccccc1OC(=O)NCCc1ccc2ccccc2c1`, the Potency entry was “inactive”.
